Results published in the supplement of paper PMC10503962.

Test system: Trichuris muris adult worms
Test: mean motility score (Paragon pixel variance) of adult worms (arbitrary units); higher = more motile worms, i.e. less anthelmintic effect; extreme values may be limits of the assay
Conditions: 100 µM; 24 h
In short: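 Single adult Trichuris muris worms, recovered from infected NOD SCID mice, were exposed to drug at 100 μM (1% v/v DMSO) in 100 μL RPMI-1640 with antibiotics in 96-well plates for 24 h at 37°C and 5% CO2. The plates were then filmed on an automated phenotyping platform. The motility score was calculated through Paragon pixel-variance analysis and averaged across replicate wells, with three worms in three wells per drug on three separate occasions.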

| SMILES | mean motility score |
| --- | --- |
| Cc1cc(CC(=O)[O-])n(C)c1C(=O)c1ccc(Cl)cc1.[Na+] [zomepirac sodium] | 2840 |
| NCCCC[C@H](N[C@@H](CCc1ccccc1)C(=O)O)C(=O)N1CCC[C@H]1C(=O)O [lisinopril] | 1970 |
| COc1ccccc1N1CCN(CCCNc2cc(=O)n(C)c(=O)n2C)CC1 [urapidil] | 2810 |
| Cc1nc(Nc2ncc(C(=O)Nc3c(C)cccc3Cl)s2)cc(N2CCN(CCO)CC2)n1 [dasatinib] | 1190 |
| CCOC(=O)[C@H](CCc1ccccc1)N[C@@H](C)C(=O)N1CCC[C@H]1C(=O)O [enalapril] | 2120 |
| CCC(C)n1ncn(-c2ccc(N3CCN(c4ccc(OC[C@H]5CO[C@](Cn6cncn6)(c6ccc(Cl)cc6Cl)O5)cc4)CC3)cc2)c1=O (stereo partly drawn) [itraconazole] | 1700 |
| O=C1CCc2ccc(OCCCCN3CCN(c4cccc(Cl)c4Cl)CC3)cc2N1 [aripiprazole] | 3030 |
| CN(C)CCCN1c2ccccc2Sc2ccc(Cl)cc21 [chlorpromazine] | 0 |
| COC1=CC(=O)C[C@@H](C)[C@]12Oc1c(Cl)c(OC)cc(OC)c1C2=O [griseofulvin] | 1250 |
| COCCCC/C(=N\OCCN)c1ccc(C(F)(F)F)cc1 [fluvoxamine] | 2670 |
| Cc1c(-c2ccccc2)oc2c(C(=O)OCCN3CCCCC3)cccc2c1=O [flavoxate] | 4070 |
| CCCCCCCCCCC[C@@H](C[C@@H]1OC(=O)[C@H]1CCCCCC)OC(=O)[C@H](CC(C)C)NC=O [orlistat] | 3180 |
| NC(=O)c1ncn([C@@H]2O[C@H](CO)[C@@H](O)[C@H]2O)c1O [mizoribine] | 2990 |
| COC(=O)c1ccc2c(c1)NC(=O)/C2=C(\Nc1ccc(N(C)C(=O)CN2CCN(C)CC2)cc1)c1ccccc1 [nintedanib] | 3140 |
| Cl.Nc1c2c(nc3ccccc13)CCCC2 [tacrine hydrochloride] | 2770 |
| C[C@]12CC[C@@H]3c4ccc(O)cc4CC[C@H]3[C@@H]1CCC2=O [estrone] | 2280 |
| CN(C)c1nc(N(C)C)nc(N(C)C)n1 [altretamine] | 3430 |
| COC(=O)c1ccccc1O [methyl salicylate] | 3260 |
| Cc1ccc(C)c(OCCCC(C)(C)C(=O)O)c1 [gemfibrozil] | 3280 |

| SMILES | mean motility score |
| --- | --- |
| CC(C)(C(=O)c1cccnc1)c1cccnc1 [metyrapone] | 3950 |
| Br.CCCCCCCCCCCCCCCC[N+](C)(C)CCN(Cc1ccc(OC)cc1)c1ncccn1 [thonzonium bromide] | 0 |
| CN1Cc2c(N)cccc2C(c2ccccc2)C1 (stereo not drawn) [nomifensine] | 2230 |
| CN1CCN(CCCN2c3ccccc3Sc3ccc(C(F)(F)F)cc32)CC1.Cl.Cl [trifluoperazine dihydrochloride] | 0 |
| Nc1nnc(-c2cccc(Cl)c2Cl)c(N)n1 [lamotrigine] | 2280 |
| CO[C@@]1(NC(=O)CSCC#N)C(=O)N2C(C(=O)[O-])=C(CSc3nnnn3C)CS[C@@H]21.[Na+] [cefmetazole sodium] | 2040 |
| Cc1ccc(N(C=C2NCCN2)c2cccc(O)c2)cc1 [phentolamine] | 2960 |
| CN(Cc1cnc2nc(N)nc(N)c2n1)c1ccc(C(=O)N[C@@H](CCC(=O)O)C(=O)O)cc1 [methotrexate] | 3700 |
| COC(=O)[C@H]1[C@H]2C[C@@H]3c4[nH]c5cc(OC)ccc5c4CCN3C[C@H]2C[C@@H](OC(=O)c2cc(OC)c(OC)c(OC)c2)[C@@H]1OC [reserpine] | 2180 |
| C=CC[C@@H]1/C=C(\C)C[C@H](C)C[C@H](OC)[C@H]2O[C@@](O)(C(=O)C(=O)N3CCCC[C@H]3C(=O)O[C@H](/C(C)=C/[C@@H]3CC[C@@H](O)[C@H](OC)C3)[C@H](C)[C@@H](O)CC1=O)[C@H](C)C[C@@H]2OC [tacrolimus] | 0 |
| NS(=O)(=O)c1cc2c(cc1Cl)NCNS2(=O)=O [hydrochlorothiazide] | 3580 |
| COC1=C(OC)C(=O)C(C/C=C(\C)CC/C=C(\C)CC/C=C(\C)CC/C=C(\C)CC/C=C(\C)CC/C=C(\C)CC/C=C(\C)CC/C=C(\C)CC/C=C(\C)CCC=C(C)C)=C(C)C1=O [ubidecarenone] | 2770 |
| CC(C)(C)NCC(O)c1ccc(O)c(CO)c1.O=S(=O)(O)O (stereo not drawn) [albuterol sulfate] | 1690 |
| CO/N=C(\C(=O)N[C@@H]1C(=O)N2C(C(=O)[O-])=C(COC(N)=O)CS[C@H]12)c1ccco1.[Na+] [cefuroxime sodium] | 2610 |
| O=c1oc2ccccc2c(O)c1Cc1c(O)c2ccccc2oc1=O [dicumarol] | 0 |
| OCC(S)CS (stereo not drawn) [dimercaprol] | 1550 |
| C=CC(N)CCC(=O)O (stereo not drawn) [vigabatrin] | 1690 |
| Cc1nnc(SCC2=C(C(=O)[O-])N3C(=O)[C@@H](NC(=O)Cn4cnnn4)[C@H]3SC2)s1.[Na+] [cefazolin sodium] | 1680 |
| COC(=O)C1=C(C)NC(C)=C(C(=O)OCCN2CCN(C(c3ccccc3)c3ccccc3)CC2)C1c1cccc([N+](=O)[O-])c1.Cl (stereo not drawn) [manidipine hydrochloride] | 1540 |
